The supplement of paper PMC6555819

How the values were obtained:
Experiment in all cases: PBM binding z-score (relative to random genomic background probes); higher = stronger binding; sequences stand for … in GC…GCGATTGACAGCGTAGAATGAAGG
[1] = test system: RARb homodimer (NR concentration 270 nM)
How it was run: (§1)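 Regression normalization was applied to scanned fluorescence from custom Agilent 4×180K protein-binding microarrays. Before scanning, arrays were incubated 1 h with ligand-free nuclear receptor dimers, and binding was detected with antibodies against each partner (one per run). Binding z-scores use the random background probes as reference.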

[2] = test system: RARg:RXRa (NR concentration 270 nM, RXRa partner concentration 90 nM)
How it was run: as §1

[3] = test system: RARg homodimer (NR concentration 270 nM)
How it was run: as §1

[4] = test system: RXRa DBDmut IVT, anti-RXR (DBD mutation: RXRa K156A/R161A, NR concentration 90 nM)
How it was run: as §1

[5] = test system: RXRa homodimer (NR concentration 180 nM)
How it was run: as §1

[6] = test system: THRa:RXRa (NR concentration 90 nM, RXRa partner concentration 90 nM)
How it was run: as §1

[7] = test system: THRa homodimer (NR concentration 90 nM)
How it was run: as §1

[8] = test system: VDR homodimer (NR concentration 270 nM)
How it was run: as §1

Row | Sequence | PBM binding z-score [1] | PBM binding z-score [2] | PBM binding z-score [3] | PBM binding z-score [4] | PBM binding z-score [5] | PBM binding z-score [6] | PBM binding z-score [7] | PBM binding z-score [8]
1 | CCGACTGGGGCAAGGTTGCCATAACGCACAGCCA | 0.376 | 0.327 | 0.556 | -0.586 | 0.107 | 0.0473 | -0.389 | -0.526
2 | CCAGACAGGAGAGAAGGTAACTCAGCCTCGATTA | 0.0999 | -0.0304 | 0.0804 | 0.0336 | 0.0715 | 0.145 | 0.357 | 0.0493
3 | AGCCAAAGTTCACTAGGTAACGTAAGATTCAGCT | 3.85 | 4.99 | 5.83 | 4.29 | 3.74 | 1.91 | -0.25 | 3.46
4 | ATCGAAAGGTTGTGAGGTGAGTATACAGAAAGGC | 1.22 | 1.14 | 1.19 | -0.0955 | 1.24 | 2.23 | 1.49 | 0.162
5 | ATCGAAAGGTCGATGTGAGTATAGAGAAAGGGAA | 1.41 | 3.16 | 3.01 | 1.16 | 2.9 | 1.37 | -0.864 | 0.177
6 | TCTATTAGTTGAAGGGCCACCGACGAGTCCGTTT | 0.971 | 0.277 | 0.128 | 1.69 | 0.47 | 0.074 | 0.396 | 1.35
7 | ATCGAAAGGTCGTGAGGTGAGTATGCAGAAAGGC | 3.26 | 4.63 | 4.17 | 1.02 | 5.27 | 3.56 | 1.71 | 0.782
8 | ATCGAAAGGTCGACGAGCTGAGTATACACCGTTT | 2.38 | 3.86 | 3.6 | 1.09 | 4.01 | 1.58 | -0.705 | 0.176
9 | AGTCTAAGTTCAGGACGAGGTAACGTAAAGCACG | 1.85 | 3.11 | 2.65 | 3.28 | 1.57 | 3.56 | 1.99 | 2.62
10 | TAGCATAGGTCATTGGGCCAGTATAGTACGCATC | 3.23 | 4.88 | 4.65 | 1.58 | 4.77 | 2.29 | -0.526 | 0.622
11 | CTCGAAAGGTCGTGCTCAGGTGACTATACCAAAC | 3.17 | 5.21 | 3.82 | 2.15 | 4.78 | 4.26 | 1.69 | 0.845
12 | CCAGACAGGTGGGAAGGTAACTCAGCCTCGATTA | 0.465 | -0.192 | -0.24 | -0.499 | -0.186 | -0.392 | 0.393 | -0.38
13 | ATCGAAATGTCGACGAGGTGAGTATACACCGTTT | 0.224 | 0.712 | 0.657 | -0.0108 | 0.492 | 1.43 | 0.345 | -0.13
14 | ACAGACAGGTGAGTGAAGGAAACTCAGCTGGACG | -0.566 | -0.0497 | 0.189 | -0.324 | 0.249 | -0.366 | -0.967 | -0.21
15 | TCGAGTAGGATAGGGGCATTCAGAATGGCGTCGA | 0.241 | -0.218 | -0.225 | 0.0984 | 0.155 | 0.209 | -0.171 | 0.237
16 | ATCTCTACGTAAAAGTTCAGTGAATCCCGAGGAT | 2.42 | 1.57 | 2 | 0.755 | 0.831 | 0.591 | 0.154 | 1.5
17 | TCCATTAGTTGAAGGGCAACCGACGAGTCCGTTT | 1.47 | 0.679 | 0.586 | 1.9 | 1.05 | 0.553 | 0.351 | 1.57
18 | TCATTTAGGTAATACAGGTGAAAGTCGGCATCTA | 0.788 | 0.841 | 0.652 | 1.96 | 1.33 | 1.58 | 1 | 0.57
19 | TCATATAGGTAAAAGGTGAAAGTGGGTGTGGTAA | 2.35 | 2.16 | 1.01 | 1.87 | 3.15 | 2.07 | 1.12 | 0.877
20 | CCTGCGAGGTCAATGGTCAGCTAAAGCAGCTCGC | 4.2 | 6.01 | 5.99 | 4.37 | 5.95 | 3.8 | 2.37 | 3.63
21 | TCTTGTAGATCAAGCAGGTTTAGAAAGCCTGAGT | -0.518 | -0.361 | -0.474 | 0.521 | -0.16 | -0.173 | -0.583 | 0.0833
22 | TATACAGGGTCAAAGGCCAGAGTGCGAATGTCGA | 3.58 | 5.91 | 5 | 3.25 | 7.4 | 3.57 | 0.842 | 3.38
23 | CAAACTAGGTCAGGGTCAAAGTCGGTTTGTGCCA | 4.45 | 5.19 | 5.4 | 2.77 | 5.47 | 3.89 | 2.25 | 4.18
24 | GGAACGAGGGCAAGTGGATAGCAGAGTTTGATGG | 1.59 | 1.62 | 2.03 | 1.93 | 0.87 | 1.1 | -0.000164 | 1.39
25 | GCCCGGAGGACAAGGTCAGAGCTTTGTCCGTAGA | 3.19 | 2.99 | 3.62 | 0.344 | 2.04 | 2.92 | 1.67 | 0.864
26 | GCGACTGGGGCAAAGCAGGTTACCATCAGGTTGG | 0.97 | 0.227 | 0.303 | -0.245 | 0.557 | 2.72 | -0.213 | -0.458
27 | ACCAGCAGGCCAAGTTTGGGTCACTCAAACAAAG | 2.33 | 2.44 | 1.51 | -0.217 | 0.731 | 2.61 | 0.952 | 0.435
28 | ACTATTAGTTGAGACGAGGGCGACCGATAGGTTG | 0.339 | 0.187 | 0.419 | 0.572 | 0.161 | 1.23 | -0.4 | 0.337
29 | CCGAGTAGGTTATGGGGCAGTCAGGCAACGGTGA | 0.983 | 0.587 | 0.165 | -0.557 | 0.291 | 0.277 | -0.143 | -0.221
